GSH fluor: compound fluorescence on glutathione beads, profiling panel, artefact control, biophysical, 488/530 nm, flow cytometry. AID 1776, 2009. 0.25% of 190,000 active. GSH beads flow cytometry, compound fluorescence 488/530 nm; active compounds read high. fluorescence (KMESF) at 10 µM; in the data active = fluorescence above about 89;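 note: glutathione beads carrying GST-tagged Bcl family fusion proteins plus one bare bead set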
Avidin bead fluor: green autofluorescence of compounds with avidin beads – biophysical, 488/530 nm, flow cytometry, artefact control, profiling panel | fluorescence (KMESF) at 10 µM | compound fluorescence 488/530 nm; active compounds read high | 0.38% of 220,000 active; in the data active = fluorescence above about 47
RGS7-Gao: RGS7-Galphao binding modulators, primary screen, biochemical, multiplexed bead flow cytometry. actives lie on both sides. AID 1439, 2008. binding response (% of control), % at 10 µM. 0.35% of 220,000 active; in the data active = binding response below about 49% or above about 150%; inconclusive = no clear call, values can overlap the other calls; inactive = in between;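 note: fluorescent Galphao held in activated GDP-AlF4 state binding bead-coupled RGS7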
Target sequence (P09471 whole entry, looked up): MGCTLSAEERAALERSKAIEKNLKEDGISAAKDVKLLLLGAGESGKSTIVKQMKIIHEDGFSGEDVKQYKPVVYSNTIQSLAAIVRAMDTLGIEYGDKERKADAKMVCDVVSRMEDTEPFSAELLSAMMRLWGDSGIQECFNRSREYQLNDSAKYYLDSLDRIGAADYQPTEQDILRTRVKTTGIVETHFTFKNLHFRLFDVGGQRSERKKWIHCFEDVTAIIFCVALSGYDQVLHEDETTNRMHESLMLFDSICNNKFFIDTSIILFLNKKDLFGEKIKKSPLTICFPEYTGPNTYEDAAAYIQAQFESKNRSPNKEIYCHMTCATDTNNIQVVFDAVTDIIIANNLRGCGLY
RGS4-Gao reg: modulators of RGS4 binding to Galphao, primary screen, biochemical, multiplexed bead flow cytometry; actives lie on both sides; binding response (% of control), % at 10 µM; 0.33% of 220,000 active; AID 1415, 2008; in the data active = binding response below about 49% or above about 150%; inactive = in between;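 note: fluorescent Galphao activated with aluminum fluoride binding bead-coupled RGS4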
RGS16-Gao: modulators of RGS16 binding to Galphao, primary screen, biochemical, human proteins, multiplexed bead flow cytometry. Regulator of G-protein signaling 16 (Homo sapiens) + Guanine nucleotide-binding protein …. bead-based flow cytometry RGS16-Galphao binding, fluorescence; actives lie on both sides. binding response (% of control), % at 10 µM. 0.38% of 220,000 active. AID 1441, 2008;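 note: Galphao activated by GDP with aluminum fluoride before binding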
RGS8-Gao: RGS8-Galphao binding modulators, primary screen, biochemical, multiplexed bead flow cytometry. Guanine nucleotide-binding protein G(o) subunit alpha (Homo sapiens), P09471. actives lie on both sides. 0.34% of 220,000 active. response (percent of control binding), % at 10 µM; in the data active = response below about 60% or above about 140%; inactive = in between;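 note: Galphao activated as the GDP aluminium fluoride complex binding bead-coupled RGS8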
RGS4-Gao HTS: modulators of RGS–Galpha-o binding, primary screen, biochemical, multiplexed beads, flow cytometry, RGS4/7/8/16/19; shares compounds with RGS16-Gao; multiplexed bead flow cytometry; RGS4–Galpha-o binding response, % at 10 µM; 99% of 1,600 active;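 note: fluorescently labeled Galpha-o bound to GDP with aluminium fluoride binding biotinylated RGS beads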
Target sequence (P09471 whole entry, looked up): as above
Target sequence (P49798 whole entry, looked up): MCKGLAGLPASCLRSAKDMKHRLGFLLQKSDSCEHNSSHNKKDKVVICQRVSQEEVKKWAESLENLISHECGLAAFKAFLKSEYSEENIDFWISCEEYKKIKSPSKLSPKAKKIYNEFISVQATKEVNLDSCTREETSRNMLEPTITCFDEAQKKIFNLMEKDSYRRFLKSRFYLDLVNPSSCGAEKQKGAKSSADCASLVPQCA
Biotin-avidin: disruption of biotin probe capture by avidin, counter-screen for RGS protein interaction modulators, biochemical, flow cytometry, bead-based | shares compounds with RGS16-Gao | streptavidin beads, fluorescein-biotin binding | inhibition, % at 10 µM | 1,700 tested, under 10 active | AID 1783, 2009;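 active = inhibition above 50%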;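 note: median green fluorescence of gated singlet beads compared with DMSO control wells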
RGS8-Gao single: RGS8-Galphao binding modulators, confirmation, biochemical, multiplexed bead flow cytometry, single concentration; bead-based flow cytometry RGS8-Galphao binding, fluorescence; actives lie on both sides; 3% of 1,700 active; shares compounds with RGS16-Gao; binding response (% of control), % at 10 µM; in the data active = binding response below about 72% or above about 130%; inactive = in between;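 note: Galphao activated as GDP AlF4 complex before binding bead RGS8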
RGS7-Gao single: RGS7-Galphao binding modulators, confirmation, biochemical, multiplexed bead flow cytometry, single concentration. shares compounds with RGS16-Gao. bead-based flow cytometry RGS7-Galphao binding; actives lie on both sides. response (percent of control binding), % at 10 µM. 7.8% of 1,700 active. AID 1837, 2009; in the data active = response below about 75% or above about 130%; inactive = in between;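 note: fluorescent Galphao activated with GDP and aluminum fluoride binding bead-coupled RGS7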
RGS16-Gao conf: modulators of RGS16-Galphao protein binding, confirmation, biochemical, single concentration, multiplexed bead flow cytometry | shares compounds with RGS16-Gao | bead-based flow cytometry; actives lie on both sides | response (% of control binding), % at 10 µM | 4% of 1,700 active; in the data active = response below about 74% or above about 130%; inactive = in between;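 note: Galphao activated as the GDP aluminium fluoride complex binding bead-coupled RGS16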
RGS4-Gao confirm: modulators of RGS4-Galphao protein binding, confirmation, biochemical, single concentration, multiplexed bead flow cytometry; AID 1840, 2009; actives lie on both sides; 4% of 1,700 active; binding response (% of control), % at 10 µM; shares compounds with RGS16-Gao; in the data active = binding response below about 74% or above about 130%; inactive = in between
RGS19-Gao single: regulators of RGS19-Galphao binding, confirmation, biochemical, single point, multiplexed bead flow cytometry; shares compounds with RGS16-Gao; bead-based flow cytometry RGS19-Galphao binding; actives lie on both sides; response (percent of control binding), % at 10 µM; 5% of 1,700 active; in the data active = response below about 50% or above about 160%; inactive = in between
Large screens that a line does not name were inactive (follow-up assays come after a bar, where shown); [ ] = another dose, or the depositor's remark. An excerpt weighted towards active compounds, which were near 1.2% of everything screened. Unless noted, the rule behind the calls is not given here.

COCC(=O)N(C)C1(c2nnnn2CCOC(=O)Nc2ccc(Cl)cc2)CCCCC1	RGS7-Gao inconclusive
COc1ccc(Cl)cc1S(=O)(=O)N1CCN(C)CC1	none
Cc1ccccc1NC(=O)CN1C(=O)NC2(CCCCC2)C1=O	none (no result: Avidin bead fluor, RGS7-Gao, RGS4-Gao reg, RGS16-Gao, RGS8-Gao) | Biotin-avidin inactive | RGS8-Gao single inactive | RGS7-Gao single inactive | RGS16-Gao conf inactive | RGS4-Gao confirm inactive | RGS19-Gao single inactive
CCOc1ccc(CCNC(=O)CCS(=O)(=O)c2ccc(OC)cc2)cc1OCC	none
FC(F)Sc1nc(-c2ccccc2)c(-c2ccccc2)n1C(F)F	Avidin bead fluor 100, RGS7-Gao 174[activator] | RGS4-Gao HTS 117 | Biotin-avidin inactive | RGS8-Gao single inactive | RGS7-Gao single inactive | RGS16-Gao conf inactive | RGS4-Gao confirm inactive | RGS19-Gao single inactive
O=C(c1ccc(Cl)c(Cl)c1)N1CCC(=O)N(C(COCc2ccccc2)Cc2ccccc2)CC1 (centres undefined)	none
CC1(C)Cc2c(sc(NC(=O)c3ccccc3Cl)c2C(=O)O)CO1	none
CNc1ncnc2sc(-c3ccccc3)cc12	RGS7-Gao 11, RGS4-Gao reg 24, RGS16-Gao 13, RGS8-Gao 16 | Biotin-avidin inactive | RGS8-Gao single inactive | RGS7-Gao single inactive | RGS16-Gao conf inactive | RGS4-Gao confirm inactive | RGS19-Gao single inactive
CCNc1ccc2noc3c2c1C(=O)c1ccccc1-3	RGS7-Gao 46, RGS4-Gao reg 47, RGS8-Gao 55 | Biotin-avidin inactive | RGS8-Gao single 69 | RGS7-Gao single 63 | RGS16-Gao conf 66 | RGS4-Gao confirm 69 | RGS19-Gao single inactive
C=CCNC(=S)Nc1ccc(N(C)C)cc1	RGS7-Gao inconclusive (no result: GSH fluor)
CCSc1ccccc1C(=O)NCc1cccnc1	RGS8-Gao 59 | RGS4-Gao HTS 94 | Biotin-avidin inactive | RGS8-Gao single inactive | RGS7-Gao single 67 | RGS16-Gao conf inactive | RGS4-Gao confirm 73 | RGS19-Gao single inactive
COC(CNC(=O)c1cccc(-n2c(=S)[nH]c3cc(Cl)ccc3c2=O)c1)OC	none
COc1ccc(NC(=S)N(CCCN2CCCC2)Cc2cccn2Cc2ccc(Cl)cc2)cc1Cl	none
Nc1[nH]nc2nc(-c3ccccc3)[nH]c(=O)c12	RGS7-Gao inconclusive (no result: GSH fluor)
O=C(CCc1nc2ccccc2c(=O)[nH]1)Nc1ccc(Cl)c(Cl)c1	RGS16-Gao 9.1 | RGS4-Gao HTS 85.9 | Biotin-avidin inactive | RGS8-Gao single inactive | RGS7-Gao single inactive | RGS16-Gao conf inactive | RGS4-Gao confirm inactive | RGS19-Gao single inactive
CC(=O)c1cccc(CN2CCN(C(C)C)C(CCO)C2)c1 (centres undefined)	none
Cc1cc(Oc2ccc(C#N)cc2)nc(N2CCOCC2)n1	RGS7-Gao 43, RGS4-Gao reg 41, RGS8-Gao 55 | Biotin-avidin inactive | RGS8-Gao single inactive | RGS7-Gao single inactive | RGS16-Gao conf inactive | RGS4-Gao confirm inactive | RGS19-Gao single inactive
O=C(COc1ccc(Cl)cc1Cl)OCC(=O)N1CCCc2ccccc21	none
Cc1ccccc1NC(=O)c1ccc(NC(=O)C2CC(=O)OC23CCCCC3)cc1 (centres undefined)	RGS7-Gao inconclusive
CCOc1ccc(Br)cc1-c1noc(-c2cccs2)n1	RGS7-Gao 12.0, RGS4-Gao reg 21.3, RGS8-Gao 8.4 | Biotin-avidin inactive | RGS8-Gao single inactive | RGS7-Gao single inactive | RGS16-Gao conf inactive | RGS4-Gao confirm inactive | RGS19-Gao single inactive
COc1ccc(S(=O)(=O)Nc2ccccc2OC)cc1NC(=O)CC1CC2CCC1C2 (centres undefined)	none
O=C(CCCNS(=O)(=O)c1ccc(Cl)c(Cl)c1)NCCc1ccccn1	RGS7-Gao 157[activator], RGS8-Gao 143[activator] | RGS4-Gao HTS 145 | Biotin-avidin inactive | RGS8-Gao single inactive | RGS7-Gao single inactive | RGS16-Gao conf inactive | RGS4-Gao confirm inactive | RGS19-Gao single inactive
Cc1ccc(NC(CC(=O)c2ccccc2)C(=O)O)cc1Cl (centres undefined)	RGS7-Gao inconclusive (no result: GSH fluor)
COc1cccc(NC(=O)NC(C)C2CC3CCC2C3)c1 (centres undefined)	RGS7-Gao inconclusive
CSCCC(NC(=O)C1CCCCC1)c1nc2ccccc2[nH]1 (centres undefined)	none (no result: GSH fluor, Avidin bead fluor, RGS7-Gao, RGS16-Gao, RGS8-Gao) | Biotin-avidin inactive | RGS8-Gao single inactive | RGS7-Gao single inactive | RGS16-Gao conf inactive | RGS4-Gao confirm inactive | RGS19-Gao single inactive
O=C(Nc1cccc2ncccc12)c1ccc(OCc2ccccc2)cc1	none
N#CC1=C(N)N=C(SCc2ccccc2)C(C(N)=O)C12CCCCC2 (centres undefined)	RGS8-Gao 142[activator] | RGS4-Gao HTS 108
O=C(CSc1nnc(-c2ccccc2)o1)Nc1ccccc1F	Avidin bead fluor 91, RGS7-Gao 173[activator] | RGS4-Gao HTS 111 | Biotin-avidin inactive | RGS8-Gao single inactive | RGS7-Gao single inactive | RGS16-Gao conf inactive | RGS4-Gao confirm inactive | RGS19-Gao single inactive

Assay outcomes (PubChem)
